Assay outcomes from PubChem BioAssay.
697 NFkB inh – inhibitors of the PMA/ionomycin-induced NF-kB reporter in 697 B cells; 697 B-cell NF-kB luciferase reporter, 16 h; inhibition, % at 4 µM; actives 0.33% (n = 330,000); AID 435022; in the data active means inhibition above about 35%
Beta apoptosis – blocks beta cell apoptosis; actives 0.8% (n = 300,000); protection from apoptosis, % (test concentration not listed); INS-1E cytokine-induced death, ATP luminescence, 48 h; percent of positive-control rescue, neutral wells zero; AID 435005;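 active means Every replicate reaches about 75%, or at least half do and their mean reaches it too, limit read from the data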;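 further: 0% = cytokine-treated negative control wells and 100% = positive control rescue; higher means more ATP so stronger rescue from cytokine killing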
Gli-Sufu antag – Gli-Sufu pathway antagonism. Sufu-KO-LIGHT fibroblasts, Gli luciferase reporter luminescence. inhibition, % at 5 µM. AID 588413. actives 0.74% (n = 340,000);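 active means inhibition above about 55%, limit read from the data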;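 further: 0% = DMSO-treated cells and 100% = wells with medium but no cells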
Mdm2 MdmX PPI – inhibitors of human Mdm2/MdmX interaction. O15151+Q00987. SaOS-2 split-luciferase Mdm2/MdmX complementation, luminescence. inhibition, % at 8 µM. actives 3% (n = 330,000);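 active means inhibition of at least 50% at 8 µM in the primary screen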
Target sequence (O15151 whole entry, looked up): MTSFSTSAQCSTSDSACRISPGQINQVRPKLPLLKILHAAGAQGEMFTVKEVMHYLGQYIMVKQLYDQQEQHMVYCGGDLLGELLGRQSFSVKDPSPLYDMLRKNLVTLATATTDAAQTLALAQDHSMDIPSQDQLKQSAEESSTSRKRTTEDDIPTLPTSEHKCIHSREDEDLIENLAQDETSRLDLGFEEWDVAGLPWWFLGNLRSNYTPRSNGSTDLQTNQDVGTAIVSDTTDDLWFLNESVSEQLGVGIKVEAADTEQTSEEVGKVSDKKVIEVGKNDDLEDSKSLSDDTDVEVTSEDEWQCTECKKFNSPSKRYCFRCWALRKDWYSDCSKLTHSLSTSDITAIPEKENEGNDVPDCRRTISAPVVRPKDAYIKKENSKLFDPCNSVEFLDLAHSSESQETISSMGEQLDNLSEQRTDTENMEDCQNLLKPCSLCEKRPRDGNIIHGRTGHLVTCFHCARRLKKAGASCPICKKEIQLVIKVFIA
Target sequence (Q00987 whole entry, looked up): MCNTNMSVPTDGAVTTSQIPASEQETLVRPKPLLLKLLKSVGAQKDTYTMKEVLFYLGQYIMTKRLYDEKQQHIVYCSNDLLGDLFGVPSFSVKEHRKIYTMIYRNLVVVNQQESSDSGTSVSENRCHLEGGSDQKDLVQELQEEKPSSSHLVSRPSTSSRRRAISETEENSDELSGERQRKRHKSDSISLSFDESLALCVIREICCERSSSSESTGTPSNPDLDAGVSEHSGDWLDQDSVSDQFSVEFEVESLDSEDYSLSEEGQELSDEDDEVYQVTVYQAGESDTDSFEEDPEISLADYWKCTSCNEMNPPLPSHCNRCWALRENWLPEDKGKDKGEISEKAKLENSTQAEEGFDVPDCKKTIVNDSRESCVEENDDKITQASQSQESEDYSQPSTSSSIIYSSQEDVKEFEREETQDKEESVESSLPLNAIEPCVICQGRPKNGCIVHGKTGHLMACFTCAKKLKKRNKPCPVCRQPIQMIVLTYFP
Jurkat NFkB inh – inhibitors of the PMA/ionomycin-induced NF-kB reporter in Jurkat cells | PMA/ionomycin-induced NF-kB luciferase reporter, luminescence | AID 435003 | actives 0.53% (n = 330,000) | inhibition, % at 4 µM; in the data active means inhibition above about 50%
CSC inhib – blocks cancer stem cells | AID 2717 | actives 1.1% (n = 300,000) | cancer stem cell-like cells viability, luminescence | inhibition, % at 7.5 µM; in the data active means inhibition above about 75%; tested in HMLE shEcad cells
Gli-Sufu confirm – Gli-SUFU antagonism confirmation, single concentration; shares compounds with Gli-Sufu antag; Sufu-KO-LIGHT cells, Gli luciferase reporter, luminescence; inhibition, % at 5 µM; actives 40% (n = 2,500); AID 602428;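 active means mean inhibition at 5 µM reaching about 45%, limit read from the data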;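 further: plate controls were DMSO-treated cells for no effect and wells lacking cells for full effect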
Gli cytotox – cytotoxicity counter-screen for Gli-SUFU antagonists. Sufu-KO-LIGHT cells cytotoxicity, ATP luminescence. shares compounds with Gli-Sufu antag. cytotoxicity, % at 5 µM. actives 32% (n = 2,500);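 active means mean cytotoxicity at 5 µM above about 25%, limit read from the data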;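 further: cells exposed to compound overnight for roughly 16 to 18 hours; plate controls were DMSO wells with cells for no effect and medium without cells for full effect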
Wnt3a cs – inhibits Wnt3a reporter, counter-screen for Gli-SUFU antagonists | shares compounds with Gli-Sufu antag | Wnt-LIGHT cells, Wnt3a-driven luciferase reporter, luminescence | inhibition, % at 6.25 µM | actives 20% (n = 2,500) | AID 651995;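 active means mean inhibition above about 25%, limit read from the data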
* = called active by the depositor; nt = no result shown. Compounds with a hit are over-represented: about 4.5% of the library has one in this group of screens.

SMILES	697 NFkB inh	Beta apoptosis	Gli-Sufu antag	Mdm2 MdmX PPI	Jurkat NFkB inh	CSC inhib	Gli-Sufu confirm	Gli cytotox	Wnt3a cs
CCOC(=O)c1sc2nc(CC(=O)OC)nc(NCc3ccc(Cl)cc3)c2c1C	5	52	55*	-1	29	-5	53*	26*	-19
Cc1cc(NC(=O)COC(=O)c2ccc(S(=O)(=O)N3CCCC3)cc2)no1	8	-3	-2	5	6	12	nt	nt	nt
CCOC(=O)c1cc(NC(=O)COc2ccc([N+](=O)[O-])cc2)cc(C(=O)OCC)c1	21	0	63*	23	10	-1	25	2	-25
Cc1cccc(N2CCN(C(=O)c3cc(S(=O)(=O)N4CCOCC4)cn3C)CC2C)c1 (stereo not given)	2	-2	58*	15	2	-2	14	1	10
COc1ccc(Nc2c3c(nc4ccccc24)CCCC3)cc1OC	-59	11	24	25	-7	-3	nt	nt	nt
Cc1ccccc1NC(=O)COC(=O)C1=COCCO1	8	0	-12	14	-2	-3	nt	nt	nt
O=C(O)CCSCC(=O)Nc1c(C(=O)C2CC2)oc2ccccc12	7	0	1	26	0	-23	nt	nt	nt
C[C@H](C[C@H](O)[C@H]1OC1(C)C)C1=C2C[C@H](O)C3[C@@]4(C)CCC(=O)C(C)(C)C4CC[C@]3(C)[C@@]2(C)CC1 (stereo not given in full)	-9	22	46	36	4	26	nt	nt	nt
CC(C)(C)NC(=O)C(=O)NNC(=O)c1cccc(F)c1	-25	0	84*	-21	-6	nt	-1	9	-28
Cc1nc2ccc(NC(=O)c3cc(S(=O)(=O)N(C)c4ccccc4)ccc3Cl)cc2s1	nt	80*	75*	nt	nt	5	73*	26*	53*
Nc1cc(C(=O)OCC(=O)N2CCC(Cc3ccccc3)CC2)ccc1Cl	13	2	-3	15	8	nt	nt	nt	nt
COC(=O)/C=C1\N/C(=N/c2nc(C)c3cc(OC)ccc3n2)NC1=O	-9	26	2	16	-1	8	nt	nt	nt
O=C(O/N=C(\c1ccccc1)c1ccncc1)c1ccccc1Cl	-33	3	0	1	-22	9	nt	nt	nt
CC1CCCC(C)N1C(=O)COC(=O)COc1ccc(C#N)cc1 (stereo not given)	-15	3	3	-20	-8	2	nt	nt	nt
CCn1c(C)nc2cc(-c3nnc(-c4c(-c5ccccc5)noc4C)o3)ccc21	2	113*	70*	5	0	38	77*	17	18
C=CCn1c(SCC(=O)NC2CCCCC2)nnc1-c1cccnc1	5	-2	-3	8	-3	0	nt	nt	nt
COc1ccc(N(CC(=O)NCc2ccc(F)cc2)C(=O)c2snc(C(N)=O)c2N)cc1	-15	-9	15	-3	7	-4	nt	nt	nt
O=C(c1ccc(Cl)cc1)c1ccc(OCC(=O)N2CCOCC2)cc1	-18	0	69*	10	-15	4	15	21	-36
O=C(CNc1cccc(S(=O)(=O)N2CCOCC2)c1)Nc1cccc(Br)c1	4	-4	-5	5	5	-2	nt	nt	nt
CC(=O)Nc1ccc(NC(=O)C(C)Oc2ccc(Cl)cc2Cl)cc1 (stereo not given)	2	-4	-24	13	7	-16	nt	nt	nt
O=S(=O)(c1ccc2ccccc2c1)N1CCN(C(=S)Nc2ccc(F)c(Cl)c2)CC1	5	-3	99*	43	6	31	15	4	-4
COc1ccc(CCNC(=O)c2cc3c(=O)n4ccccc4nc3n(CCN3CCOCC3)c2=N)cc1	-28	64	66*	-9	41	-7	21	5	-46
O=C(Nc1ccc(S(=O)(=O)N2CCCC2)cc1)c1cnccn1	21	-3	3	10	2	-9	nt	nt	nt
NC(=O)c1ccc(N2CCN(c3ccccc3F)CC2)c([N+](=O)[O-])c1	4	-3	57*	10	6	-4	21	13	-7
O=C(C1CCCN1S(=O)(=O)c1cccc2nsnc12)N1CCN(c2ccccc2)CC1 (stereo not given)	4	-3	2	22	2	9	nt	nt	nt
SMILES	697 NFkB inh	Beta apoptosis	Gli-Sufu antag	Mdm2 MdmX PPI	Jurkat NFkB inh	CSC inhib	Gli-Sufu confirm	Gli cytotox	Wnt3a cs
Cc1c(C(=O)Nc2ccc(-c3nnc4n3CCCCC4)cc2)oc2ccc(Br)cc12	-41	15	52	38	-7	-3	32	13	-97
CCCCN(CCCC)c1nc(OC)nc(-n2nnc(C(C)=O)c2C)n1	-46	12	52	23	0	-9	23	27*	-31
CC(=O)c1ccc(N2CCN(C(=O)c3cc(-c4cccnc4)nc4ccc(Br)cc34)CC2)cc1	-10	7	2	30	-10	53	nt	nt	nt
Cc1cc(C)n2nc(N)c(N=Nc3ccc(Cl)cc3)c2n1	-21	4	81*	-11	-9	3	28	16	-37
O=C(Nc1ccncc1)c1cccc(S(=O)(=O)N2CCc3ccccc32)c1	-35	8	56*	12	32	0	55*	19	40*
CC1CN(C(=O)CCNC(=O)c2ccccc2Cl)CC(C)O1 (stereo not given)	-23	-4	-14	7	8	-2	nt	nt	nt
O=[N+]([O-])c1ccccc1/C=N/Nc1nccnc1Cl	-20	0	-6	-19	-24	-10	nt	nt	nt
Cc1c(Cl)cccc1NC(=O)CCN1C(=O)C2CC=CCC2C1=O (stereo not given)	4	1	-5	-4	-7	-8	nt	nt	nt
O=C(C1CCN(CCCc2ccccc2)CC1)N(CCc1ccccc1)Cc1ccccc1	-4	52	56*	41	3	57	15	24	-43
O=C(COC(=O)c1cnccn1)c1ccc2ccccc2c1	12	1	6	19	20	-19	nt	nt	nt
CCN(c1cccc(C)c1)S(=O)(=O)c1cc2c3c(c1)CCC(=O)N3CCC2	-1	0	6	12	11	nt	nt	nt	nt
CCOc1ccccc1NC1=C(Cl)C(=O)N(Cc2ccccc2)C1=O	-9	-6	-2	15	9	-7	nt	nt	nt
Cc1ccc(C(=O)N2CCN(c3nc4ccccc4n3C)CC2)cc1	-14	-4	70*	-13	-3	3	13	23	-83
O=C(O)Cn1cccc1C(=O)c1ccccc1	19	-5	96*	6	-10	-5	9	4	-15
CCC(C(=O)Nc1ccc2c(c1)OCCO2)n1c(=O)[nH]c2ccccc2c1=O (stereo not given)	-1	-4	53	22	5	5	23	-8	48*
CCC(C)(C)n1nnnc1C(c1cc2ccc(OC)cc2[nH]c1=O)N1CCc2ccccc21 (stereo not given)	-30	1	56*	8	-21	-8	27	11	-3
CCN1C(=O)[C@H]2[C@@H](c3ccc(-c4ccc(Cl)c(Cl)c4)cc3)N[C@@](CC(C)C)(C(=O)OC)[C@H]2C1=O	16	-4	0	36	25	16	nt	nt	nt
O=C(O)C1CCN(C(=O)c2ccccc2N2C(=O)[C@@H]3Cc4c([nH]c5ccccc45)C(c4cccc(Cl)c4)N3C2=O)CC1 (stereo not given in full)	18	0	5	5	2	-6	nt	nt	nt
